Calls of active or inactive are those of the source.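 The calls were made as follows, unless noted: active = NADPH fluorescence slope more negative than the mean of all samples by about 3 SD, 99.7% confidence; inactive = the rest.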

Assay [1] is described as follows: inhibitors of TNFa-induced NFkB p65 translocation, primary screen, imaging, HUVEC, MLSMR starter and 10KST1 sets (AID 438;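 active = inhibition above 20% together with a positive visual image hit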;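 also: compound added about 3h40 before a 20 min TNFalpha stimulation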;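 as to inhibition: signal is the nuclear over cytoplasmic p65 intensity ratio per well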). The note with it: HUVEC TNFa-induced p65 nuclear translocation; cell count: measured here: nuclei count (cytotoxicity indicator), at 2.08 µM; inhibition: at 2 µM, stronger effect = higher value, 0% TNFa-plus-vehicle, 100% no-TNFa wells.
Assay [2] is described as follows: inhibitors of mutant huntingtin aggregation, primary screen, imaging, exon1htt(103Q)mCFP cells, high-content imaging (AID 483;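 active = visual image review flags a hit and inhibition of aggregation exceeds 20%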;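 also: compound exposure lasted 3 days before fixation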;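 as to nuclei count: percent of the per-plate median nuclei count of sample wells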). As to conditions: exon1htt(103Q)mCFP cell line, aggregate imaging, at 2 µM; inhibition of aggregation: stronger effect = higher value; nuclei count: measured here: cell count, toxicity.
Assay [3] is described as follows: inhibitors of E-selectin induction by TNFa, primary screen, imaging, HUVEC, immunofluorescence, MLSMR starter and 10KST1 sets (AID 487;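 active = visually confirmed hit in the image check and inhibition above 20%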;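 as to inhibition: signal is fraction of cell area covered by stained E-selectin grains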;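 as to nuclei count: 100% = median nuclei count of all wells on the same plate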). The note with it: HUVEC TNFalpha-induced E-selectin immunofluorescence imaging, at 2 µM; inhibition: stronger effect = higher value; nuclei count: measured here: cell number, toxicity.
In assay [4] the target is Voltage-gated potassium channel subunit beta-2 (Rattus norvegicus) (UniProt P62483). Kind of assay: KvBeta enzyme negative modulators, primary screen, biochemical, NADPH fluorescence (AID 622;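 active = fluorescence slope higher than the sample average by over 3 SD, cut at about -0.22 in these data, passing the limit was not always enough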;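 also: slope of raw intensity against log time taken from 70 to 1610 s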). The note with it: recombinant KvBeta, 4-cyanobenzaldehyde reduction, at 10 µM, stronger effect = higher value.
Chain of Voltage-gated potassium channel subunit beta-2 (Rattus norvegicus) (P62483 whole entry, looked up): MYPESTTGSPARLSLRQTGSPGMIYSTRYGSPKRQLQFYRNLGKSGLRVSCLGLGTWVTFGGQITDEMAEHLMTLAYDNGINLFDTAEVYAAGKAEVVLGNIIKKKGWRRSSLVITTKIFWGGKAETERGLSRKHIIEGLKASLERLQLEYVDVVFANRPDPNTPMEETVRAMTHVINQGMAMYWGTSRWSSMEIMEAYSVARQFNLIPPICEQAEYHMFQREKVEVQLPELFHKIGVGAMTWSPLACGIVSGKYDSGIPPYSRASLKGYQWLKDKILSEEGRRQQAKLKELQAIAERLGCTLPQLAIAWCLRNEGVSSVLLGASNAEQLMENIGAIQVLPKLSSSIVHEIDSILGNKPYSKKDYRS
For assay [5] the target is unchanged. The assay can be described thus: KvBeta positive modulators, primary screen, biochemical, NADPH fluorescence (AID 623).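 Also: fluorescence intensity change per second fitted from 20 to 320 s.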 As to conditions: Recombinant KvBeta, NADPH fluorescence decrease slope, 10 min; at 10 µM; stronger effect = lower value.
Assay [6] concerns the target Alpha-2C adrenergic receptor (Homo sapiens) (UniProt P18825). The assay can be described thus: modulators of alpha2C/GIRK thallium flux, primary screen, cell-based, HEK293 alpha2C/GIRK1/2 (AID 624;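 active = fluorescence slope after compound addition differing from the mean of all screened samples at 99.7% confidence, in either direction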;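 also: slope of fluorescence ratio to pre-addition baseline per second over 15 to 24 s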). As to conditions: thallium flux BTC fluorescence, at 10 µM, actives lie on both sides.
The nature of assay [7]: inhibitors of Sendai virus-induced IRF3 signaling, primary screen, TLR/RLR signaling modifier project, cell-based, Sendai virus stimulus, luciferase, 10K MLSCN set (AID 602276;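 active = inhibition at or above 50% at 10 µM; inactive = inhibition below 50%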;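 also: firefly luciferase from ISG56 promoter only with Renilla not read in this screen; 0% = Sendai virus plus DMSO and 100% = medium plus DMSO without virus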). As to conditions: HEK293 RL24 IRF3 luciferase reporter, at 10 µM, stronger effect = higher value. Background: Reporter assays use an easily measured gene product as a stand-in for the process of interest.
A short description of assay [8]: inhibitors of poly I:C-induced TLR3 signaling, primary screen, cell-based, poly I:C stimulus, luciferase, 10K MLSCN set (AID 602277;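 active = inhibition of the reporter signal at or above 50%; inactive = inhibition below 50%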). The note with it: HEK293-TLR3 RL24 IRF3 luciferase reporter, at 10 µM, stronger effect = higher value.

Chain of Alpha-2C adrenergic receptor (Homo sapiens) (P18825 whole entry, looked up): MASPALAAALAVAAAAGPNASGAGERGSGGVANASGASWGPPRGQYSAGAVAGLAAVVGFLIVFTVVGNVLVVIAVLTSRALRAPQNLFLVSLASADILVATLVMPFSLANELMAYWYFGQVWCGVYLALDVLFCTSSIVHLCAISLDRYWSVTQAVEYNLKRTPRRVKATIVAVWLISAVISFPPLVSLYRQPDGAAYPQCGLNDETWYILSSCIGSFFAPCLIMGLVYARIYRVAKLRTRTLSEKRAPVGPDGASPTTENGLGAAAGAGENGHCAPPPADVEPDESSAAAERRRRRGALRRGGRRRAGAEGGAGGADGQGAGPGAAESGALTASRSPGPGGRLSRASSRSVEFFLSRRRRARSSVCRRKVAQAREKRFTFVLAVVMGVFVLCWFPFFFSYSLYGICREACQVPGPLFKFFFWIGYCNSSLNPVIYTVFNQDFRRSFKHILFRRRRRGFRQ

As usually defined, the inhibition is the relative decrease from the control value, in per cent. In the case of `CC(C)(Oc1ccc(Cl)cc1)C(=O)NC1CCSC1=O` (centres undefined), the cell count in assay [1] was found to be 620. Besides, the inhibition in assay [1] is -7.5% (inactive); in assay [3], -63.4% (inactive); in assay [7], 10.9% (inactive); in assay [8], 15.9% (inactive). In addition, the inhibition of aggregation in assay [2] was -23.8% (inactive). The nuclei count in assay [2] came to 112%; in assay [3], 103%. In addition, in assay [4], the fluorescence slope was -0.502 (inactive). The NADPH fluorescence slope in assay [5] was -2.8e-05 (inactive). Further, in assay [6], the slope is 0.00406 (inactive).
Regarding `CC(=O)c1cccc(NC(=O)N2CCCc3ccccc32)c1`, in assay [1], the cell count is 334. Besides, the inhibition in assay [1] was 2% (inactive); in assay [3] it was -43.9% (inactive); in assay [7], 9.66% (inactive); in assay [8], -1.85% (inactive). In addition, in assay [2], the inhibition of aggregation was -9.8% (inactive). The nuclei count amounted to 95.3% in assay [2] and 120% in assay [3]. For the same compound, the fluorescence slope in assay [4] was -0.622 (inactive). Further, in assay [5], the NADPH fluorescence slope is 3.7e-06 (inactive). For the same compound, the slope in assay [6] was 0.00357 (inactive).
Take `COc1ccc(C2C(C#N)=C(N)Oc3cc4c(cc32)OCO4)cc1` (centres undefined): in assay [1], the cell count was 496. For the same compound, the inhibition was 3.5% (inactive) in assay [1], -103% (inactive) in assay [3], -6.84% (inactive) in assay [7] and 59.4% (active) in assay [8]. Besides, the inhibition of aggregation in assay [2] was 4.7% (inactive). The nuclei count in assay [2] was 105%; in assay [3] it was 110%. Moreover, the fluorescence slope in assay [4] was -0.401 (inactive). Also, in assay [5], the NADPH fluorescence slope was -5.6e-05 (inactive). Also, in assay [6], the slope was 0.00586 (inactive).
For the compound `CC(C)c1ccc(NC(=O)CCNS(=O)(=O)c2cccc3nonc23)cc1`, the cell count in assay [1] was determined as 669. Besides, the inhibition in assay [1] was -6.5% (inactive); in assay [3] it was -55.8% (inactive); in assay [7] it was 16.4% (inactive); in assay [8] it was 24.2% (inactive). Besides, in assay [2], the inhibition of aggregation is 24.6% (inactive). The values for the nuclei count in assay [2] and in assay [3] were 98% and 106%, respectively. In addition, the fluorescence slope in assay [4] was -0.544 (inactive). Further, in assay [5], the NADPH fluorescence slope is 2.2e-05 (inactive). Further, in assay [6], the slope is 0.00564 (inactive).
In the case of `CCOc1ccc2nc(NC(=O)CSc3nc4ccccc4c(=O)n3Cc3ccco3)sc2c1`, the cell count in assay [1] came to 654. The inhibition is -6.1% (inactive) in assay [1], -65.7% (inactive) in assay [3], 15.6% (inactive) in assay [7] and 10% (inactive) in assay [8]. Moreover, the inhibition of aggregation in assay [2] is -5.6% (inactive). The nuclei count in assay [2] worked out at 115%; in assay [3], 132%. In addition, the fluorescence slope in assay [4] was -0.413 (inactive). Also, the NADPH fluorescence slope in assay [5] was 9.6e-06 (inactive). Moreover, in assay [6], the slope was 0.00934 (active).
Consider `CCC(C)(C)n1nnnc1C(c1cc2cc(C)ccc2[nH]c1=O)N1CCCC1` (centres undefined), for which the cell count in assay [1] stood at 353. Also, the inhibition in assay [1] is 4.2% (inactive); in assay [3] it was -273% (inactive); in assay [7], 13.6% (inactive); in assay [8], 28.7% (inactive). Besides, the inhibition of aggregation in assay [2] was -27.7% (inactive). Moreover, the nuclei count in assay [2] was 103%; in assay [3], 110%. Besides, in assay [4], the fluorescence slope was -0.43 (inactive). The NADPH fluorescence slope in assay [5] is 2.7e-05 (inactive). In addition, the slope in assay [6] is 0.00689 (inactive).
Regarding `Oc1ccc2ccccc2c1CN1CCN(c2ccccc2F)CC1`, the cell count in assay [1] is 564. The inhibition was 2.2% (inactive) in assay [1], 9.5% (inactive) in assay [3], 9.17% (inactive) in assay [7] and 26.6% (inactive) in assay [8]. Besides, in assay [2], the inhibition of aggregation was 7.8% (inactive). Besides, the nuclei count in assay [2] was 107%; in assay [3], 111%. Also, the fluorescence slope in assay [4] was -0.574 (inactive). Moreover, the NADPH fluorescence slope in assay [5] was -3.4e-05 (inactive). The slope in assay [6] was 0.00592 (inactive).
As for `Cc1ccc(-c2cc(C(=O)NCCN3CCOCC3)no2)cc1`, in assay [1], the cell count was 605. In addition, the inhibition in assay [1] was 1.9% (inactive); in assay [3], -4% (inactive); in assay [7] it was -29.5% (inactive); in assay [8], -36.6% (inactive). In addition, the inhibition of aggregation in assay [2] was 41.6% (inactive). For the same compound, the nuclei count in assay [2] was 69.9%; in assay [3], 101%. Moreover, the fluorescence slope in assay [4] is -0.452 (inactive). Further, the NADPH fluorescence slope in assay [5] is 8.4e-05 (inactive). Besides, the slope in assay [6] was 0.0051 (inactive).
For the compound `CCOC(=O)c1c(NC(=O)Cn2c(=O)oc3ccccc32)oc(C)c1C(C)=O`, the cell count in assay [1] stood at 365. The inhibition in assay [1] was -5.4% (inactive); in assay [3], 1.9% (inactive); in assay [7], 5.7% (inactive); in assay [8], 11.9% (inactive). Also, the inhibition of aggregation in assay [2] was -18.8% (inactive). For the same compound, the nuclei count in assay [2] turned out to be 74.1%; in assay [3], 119%. Also, the fluorescence slope in assay [4] was -0.484 (inactive). Also, the NADPH fluorescence slope in assay [5] was 1.5e-05 (inactive). In assay [6], the slope is 0.00454 (inactive).
On to `Cc1cc(C)c2c(n1)nn1c(N3CCN(c4cccc(Cl)c4)CC3)cc(C)nc21`, for which, in assay [1], the cell count is 458. Also, the inhibition was -7.1% (inactive) in assay [1], -60.1% (inactive) in assay [3], 9.81% (inactive) in assay [7] and 21.4% (inactive) in assay [8]. The inhibition of aggregation in assay [2] was 3.7% (inactive). The nuclei count in assay [2] was determined as 97.9%; in assay [3] it was 130%. In addition, the fluorescence slope in assay [4] is -0.303 (inactive). In addition, the NADPH fluorescence slope in assay [5] is 1.1e-05 (inactive). The slope in assay [6] is 0.00567 (inactive).
As to `O=C(CC1CCS(=O)(=O)C1)Nc1ccc[nH]c1=O` (centres undefined), in assay [1], the cell count is 475. In addition, the inhibition in assay [1] was -4.7% (inactive); in assay [3], 42.5% (inactive); in assay [7], 16.2% (inactive); in assay [8], 8.75% (inactive). Besides, the inhibition of aggregation in assay [2] is -4.6% (inactive). The nuclei count in assay [2] turned out to be 63.8%; in assay [3] it was 49%. In addition, in assay [4], the fluorescence slope is -0.41 (inactive). Besides, the NADPH fluorescence slope in assay [5] was -6.4e-05 (inactive). The slope in assay [6] is 0.0024 (inactive).
Turning to `CCCSc1nc2c(cnn2-c2ccc(C)cc2)c(=O)[nH]1`, the cell count in assay [1] was determined as 671. In addition, the inhibition in assay [1] was -5.8% (inactive); in assay [3], -17.4% (inactive); in assay [7], -9.65% (inactive); in assay [8], 10.6% (inactive). For the same compound, the inhibition of aggregation in assay [2] is -5.9% (inactive). Besides, the nuclei count in assay [2] stood at 115%; in assay [3], 113%. For the same compound, the fluorescence slope in assay [4] was -0.545 (inactive). The NADPH fluorescence slope in assay [5] was -5.2e-06 (inactive). In addition, the slope in assay [6] was 0.0075 (inactive).
Consider `Cc1ccnc(SCCn2c(N3CCCCC3)nc3c2c(=O)n(C)c(=O)n3C)n1`, for which the cell count in assay [1] was 249. Also, the inhibition is 4.4% (inactive) in assay [1], -49.1% (inactive) in assay [3], 10.1% (inactive) in assay [7] and 36.5% (inactive) in assay [8]. Further, the inhibition of aggregation in assay [2] is -9.4% (inactive). Further, the nuclei count in assay [2] came out at 93.5%; in assay [3], 107%. Moreover, in assay [4], the fluorescence slope was -0.319 (inactive). The NADPH fluorescence slope in assay [5] is 1.8e-05 (inactive). Also, in assay [6], the slope was 0.00339 (inactive).
For the compound `COc1cccc(C2C3=C(N=C4SCC(=O)N42)c2ccccc2CC3)c1OC` (centres undefined), in assay [1], the cell count worked out at 680. In addition, the inhibition in assay [1] was 1.6% (inactive); in assay [3] it was -15.3% (inactive); in assay [7] it was -0.493% (inactive); in assay [8], 29.3% (inactive). Besides, the inhibition of aggregation in assay [2] was -10.8% (inactive). Besides, the nuclei count in assay [2] worked out at 107%; in assay [3], 98.5%. For the same compound, the fluorescence slope in assay [4] is -0.442 (inactive). Moreover, the NADPH fluorescence slope in assay [5] was 4.1e-05 (inactive). The slope in assay [6] is 0.00306 (inactive).

These data come from PubChem BioAssay.
